The results in this text go back to publication PMC7862700, “An all-to-all approach to the identification of sequence-specific readers for epigenetic DNA modifications on cytosine”.

Common to all, as to experiment: DAPPL (digital affinity profiling via proximity ligation, sequencing); 10 mM Tris-HCl pH 7.5, 50 mM NaCl, 1 mM DTT, 4% glycerol, room temperature, 30 min; GST-TFs on glutathione beads, 16-mer random dsDNA library, 0.1% formaldehyde crosslink after washing; high values mean tight binding
Common to all, as to conditions: protein: recombinant; tags: N-terminal GST; dsDNA, one strand shown

The target in one experiment is T1, FLI1 (Homo sapiens, UniProt Q01543 1-452).
T1 sequence: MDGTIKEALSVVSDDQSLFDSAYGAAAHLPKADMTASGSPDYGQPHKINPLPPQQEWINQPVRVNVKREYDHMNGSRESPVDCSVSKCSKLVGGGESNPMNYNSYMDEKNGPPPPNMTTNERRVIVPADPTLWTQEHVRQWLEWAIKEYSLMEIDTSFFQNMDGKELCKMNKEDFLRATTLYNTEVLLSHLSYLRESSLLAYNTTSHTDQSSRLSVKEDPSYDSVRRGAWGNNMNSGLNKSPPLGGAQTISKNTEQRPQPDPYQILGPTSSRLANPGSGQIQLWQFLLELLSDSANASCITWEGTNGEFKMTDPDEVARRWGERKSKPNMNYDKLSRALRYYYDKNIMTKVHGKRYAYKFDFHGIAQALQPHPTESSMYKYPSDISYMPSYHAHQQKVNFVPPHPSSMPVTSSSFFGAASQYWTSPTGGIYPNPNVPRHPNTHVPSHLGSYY
The procedure, abridged:
(§1)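 Each value of binding signal is a hexamer's read frequency for a factor divided by the same hexamer's frequency in the tag-only sample. Barcoded, bead-captured GST fusions of human transcription factors made in yeast were pooled with that sample and incubated with 200 nmole of a random double-stranded 16-mer DNA library in Tris/NaCl/DTT/glycerol buffer at room temperature for 30 min. Washing, 0.1% formaldehyde crosslinking, proximity ligation, PCR and Illumina NextSeq500 sequencing followed.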

For another experiment, the target named is T2, ELK1 (Homo sapiens, UniProt P19419 1-428).
T2 sequence: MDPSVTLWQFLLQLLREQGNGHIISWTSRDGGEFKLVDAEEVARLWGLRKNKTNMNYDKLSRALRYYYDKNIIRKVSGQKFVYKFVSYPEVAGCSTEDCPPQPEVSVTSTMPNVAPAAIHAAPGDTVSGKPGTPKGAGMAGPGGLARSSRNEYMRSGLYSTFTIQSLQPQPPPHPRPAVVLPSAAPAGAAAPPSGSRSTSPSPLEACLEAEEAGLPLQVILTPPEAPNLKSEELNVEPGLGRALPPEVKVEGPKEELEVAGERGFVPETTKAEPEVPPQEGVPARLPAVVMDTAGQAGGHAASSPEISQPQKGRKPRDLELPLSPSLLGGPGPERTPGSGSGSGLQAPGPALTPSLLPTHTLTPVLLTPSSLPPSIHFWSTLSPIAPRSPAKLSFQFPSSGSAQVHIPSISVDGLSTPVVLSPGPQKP
The procedure, abridged: as §1

For the next experiment, the target named is T3, GABPA (Homo sapiens, UniProt Q06546 1-454).
T3 sequence: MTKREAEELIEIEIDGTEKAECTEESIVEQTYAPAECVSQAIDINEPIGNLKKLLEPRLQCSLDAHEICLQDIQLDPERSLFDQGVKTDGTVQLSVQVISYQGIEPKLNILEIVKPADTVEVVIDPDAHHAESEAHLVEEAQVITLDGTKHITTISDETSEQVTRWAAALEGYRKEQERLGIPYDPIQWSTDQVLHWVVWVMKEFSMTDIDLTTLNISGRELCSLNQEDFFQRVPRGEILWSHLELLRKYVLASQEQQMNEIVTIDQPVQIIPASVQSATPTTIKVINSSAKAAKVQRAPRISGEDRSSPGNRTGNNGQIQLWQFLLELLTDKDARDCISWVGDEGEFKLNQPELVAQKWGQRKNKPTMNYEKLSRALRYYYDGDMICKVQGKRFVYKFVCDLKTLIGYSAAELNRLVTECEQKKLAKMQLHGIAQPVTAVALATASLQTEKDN
The procedure, abridged: as §1

The target in another experiment is T4, ERG (Homo sapiens, UniProt P11308 1-479).
T4 sequence: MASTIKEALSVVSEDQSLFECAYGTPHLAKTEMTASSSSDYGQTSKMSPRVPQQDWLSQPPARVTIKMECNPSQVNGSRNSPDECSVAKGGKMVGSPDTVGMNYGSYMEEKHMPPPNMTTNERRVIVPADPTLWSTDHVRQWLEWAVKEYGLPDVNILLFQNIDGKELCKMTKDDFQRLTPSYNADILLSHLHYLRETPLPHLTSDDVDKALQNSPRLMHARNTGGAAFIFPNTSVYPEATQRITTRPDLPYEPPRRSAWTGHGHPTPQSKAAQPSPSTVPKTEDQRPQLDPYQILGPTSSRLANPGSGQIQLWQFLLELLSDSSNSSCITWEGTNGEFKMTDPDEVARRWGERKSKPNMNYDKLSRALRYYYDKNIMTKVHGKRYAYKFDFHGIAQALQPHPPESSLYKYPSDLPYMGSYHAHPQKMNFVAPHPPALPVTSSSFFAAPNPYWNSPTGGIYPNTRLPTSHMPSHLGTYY
In outline:
as §1

The target of the next experiment is ELF1 (Homo sapiens, UniProt P32519 1-619). The procedure, abridged: as §1
ELF1, sequence (P32519 whole entry): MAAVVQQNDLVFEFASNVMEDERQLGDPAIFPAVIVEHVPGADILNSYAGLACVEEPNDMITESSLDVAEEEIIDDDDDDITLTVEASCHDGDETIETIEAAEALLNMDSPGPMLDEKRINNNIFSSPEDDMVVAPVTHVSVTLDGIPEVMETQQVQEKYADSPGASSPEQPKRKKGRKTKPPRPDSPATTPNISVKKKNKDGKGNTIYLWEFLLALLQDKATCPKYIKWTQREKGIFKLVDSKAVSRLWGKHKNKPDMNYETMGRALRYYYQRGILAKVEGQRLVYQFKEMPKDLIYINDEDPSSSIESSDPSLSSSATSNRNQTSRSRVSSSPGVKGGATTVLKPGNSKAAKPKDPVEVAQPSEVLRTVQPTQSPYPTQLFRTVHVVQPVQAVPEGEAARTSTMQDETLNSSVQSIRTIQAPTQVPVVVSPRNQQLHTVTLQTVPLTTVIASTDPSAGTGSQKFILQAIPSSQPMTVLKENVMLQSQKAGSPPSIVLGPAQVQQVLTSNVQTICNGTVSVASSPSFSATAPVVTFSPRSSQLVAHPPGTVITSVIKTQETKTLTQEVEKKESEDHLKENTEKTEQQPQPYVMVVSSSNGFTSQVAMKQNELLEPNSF
Another experiment addresses T5, EHF (Homo sapiens, UniProt Q9NZC4 1-300).
T5 sequence: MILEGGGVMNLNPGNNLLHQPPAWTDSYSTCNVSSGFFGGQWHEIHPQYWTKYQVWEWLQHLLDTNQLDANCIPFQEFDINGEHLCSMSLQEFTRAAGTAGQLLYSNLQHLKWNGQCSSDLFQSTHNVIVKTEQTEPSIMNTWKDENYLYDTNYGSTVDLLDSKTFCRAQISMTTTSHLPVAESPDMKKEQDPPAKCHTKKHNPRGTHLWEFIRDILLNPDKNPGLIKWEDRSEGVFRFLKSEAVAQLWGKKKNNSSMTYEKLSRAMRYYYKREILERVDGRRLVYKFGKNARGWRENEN
The procedure, abridged:
as §1

The next experiment has as its target SPI1 (Homo sapiens, UniProt P17947 1-270). In outline:
as §1

The next experiment has as its target SPIB (Homo sapiens, UniProt Q01892 1-262). In outline:
as §1

The next experiment addresses T6, ELK3 (Homo sapiens, UniProt P41970 1-407).
T6 sequence: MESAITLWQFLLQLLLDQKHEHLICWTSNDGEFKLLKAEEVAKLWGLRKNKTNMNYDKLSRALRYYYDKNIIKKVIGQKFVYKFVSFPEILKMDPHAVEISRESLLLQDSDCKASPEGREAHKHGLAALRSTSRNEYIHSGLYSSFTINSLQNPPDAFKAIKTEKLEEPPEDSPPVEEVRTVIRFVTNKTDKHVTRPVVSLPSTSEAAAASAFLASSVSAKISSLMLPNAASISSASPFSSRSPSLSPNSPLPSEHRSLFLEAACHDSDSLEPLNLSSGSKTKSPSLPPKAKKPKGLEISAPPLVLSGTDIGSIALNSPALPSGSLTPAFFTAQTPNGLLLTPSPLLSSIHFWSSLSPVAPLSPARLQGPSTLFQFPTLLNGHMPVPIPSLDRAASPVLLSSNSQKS
In outline: as §1

The next experiment concerns the target T7, FEV (Homo sapiens, UniProt Q99581 1-238).
T7 sequence: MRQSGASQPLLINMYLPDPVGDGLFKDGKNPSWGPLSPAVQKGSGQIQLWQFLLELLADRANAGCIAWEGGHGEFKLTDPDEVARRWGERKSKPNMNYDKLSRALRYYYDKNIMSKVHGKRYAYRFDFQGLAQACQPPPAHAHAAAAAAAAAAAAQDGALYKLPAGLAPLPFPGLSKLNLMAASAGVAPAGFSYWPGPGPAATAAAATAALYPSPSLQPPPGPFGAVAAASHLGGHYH
The procedure, abridged: as §1

The target of the next experiment is ETV5 (Homo sapiens, UniProt P41161 1-510). In outline: as §1
ETV5, sequence (P41161 whole entry): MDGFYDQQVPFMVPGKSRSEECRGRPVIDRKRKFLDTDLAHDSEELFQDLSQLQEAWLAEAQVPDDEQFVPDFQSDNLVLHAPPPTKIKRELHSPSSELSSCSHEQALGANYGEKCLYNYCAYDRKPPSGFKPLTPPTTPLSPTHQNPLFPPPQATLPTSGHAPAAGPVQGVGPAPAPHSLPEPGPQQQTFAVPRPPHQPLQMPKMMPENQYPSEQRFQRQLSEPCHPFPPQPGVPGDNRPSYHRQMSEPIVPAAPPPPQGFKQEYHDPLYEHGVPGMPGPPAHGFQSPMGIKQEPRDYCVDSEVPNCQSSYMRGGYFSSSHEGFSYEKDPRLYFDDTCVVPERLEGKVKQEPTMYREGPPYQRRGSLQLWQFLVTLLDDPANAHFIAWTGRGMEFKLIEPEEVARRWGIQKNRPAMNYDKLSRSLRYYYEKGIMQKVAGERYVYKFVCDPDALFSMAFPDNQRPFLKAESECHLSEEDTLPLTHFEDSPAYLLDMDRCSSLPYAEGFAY
The target of the next experiment is T8, SPIC (Homo sapiens, UniProt Q8N5J4 1-248).
T8 sequence: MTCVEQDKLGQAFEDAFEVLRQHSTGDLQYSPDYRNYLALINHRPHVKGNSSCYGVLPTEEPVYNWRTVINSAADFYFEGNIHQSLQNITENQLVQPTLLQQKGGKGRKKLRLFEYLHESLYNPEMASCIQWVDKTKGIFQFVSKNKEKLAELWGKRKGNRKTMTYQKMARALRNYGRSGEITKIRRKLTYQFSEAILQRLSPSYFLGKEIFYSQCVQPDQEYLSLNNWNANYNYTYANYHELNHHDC
The procedure, abridged:
as §1

The target of the next experiment is ELF4 (Homo sapiens, UniProt Q99607 1-663). In outline:
as §1

The target in the next experiment is T9, ELK4 (Homo sapiens, UniProt P28324-2 1-405).
T9 sequence: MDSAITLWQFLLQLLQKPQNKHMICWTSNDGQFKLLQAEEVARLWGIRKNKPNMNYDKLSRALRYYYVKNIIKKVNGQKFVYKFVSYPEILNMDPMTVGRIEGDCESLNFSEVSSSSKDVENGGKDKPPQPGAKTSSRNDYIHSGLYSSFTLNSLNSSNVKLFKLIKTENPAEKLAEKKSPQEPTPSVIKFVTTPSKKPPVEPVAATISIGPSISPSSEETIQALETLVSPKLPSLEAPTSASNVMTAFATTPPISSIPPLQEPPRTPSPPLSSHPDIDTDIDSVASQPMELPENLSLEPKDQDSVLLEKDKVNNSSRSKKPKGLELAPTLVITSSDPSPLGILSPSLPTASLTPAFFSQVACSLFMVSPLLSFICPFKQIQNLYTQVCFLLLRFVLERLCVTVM
In outline:
as §1

In the next experiment the target is T10, ETV2 (Homo sapiens, UniProt O00321 1-342).
T10 sequence: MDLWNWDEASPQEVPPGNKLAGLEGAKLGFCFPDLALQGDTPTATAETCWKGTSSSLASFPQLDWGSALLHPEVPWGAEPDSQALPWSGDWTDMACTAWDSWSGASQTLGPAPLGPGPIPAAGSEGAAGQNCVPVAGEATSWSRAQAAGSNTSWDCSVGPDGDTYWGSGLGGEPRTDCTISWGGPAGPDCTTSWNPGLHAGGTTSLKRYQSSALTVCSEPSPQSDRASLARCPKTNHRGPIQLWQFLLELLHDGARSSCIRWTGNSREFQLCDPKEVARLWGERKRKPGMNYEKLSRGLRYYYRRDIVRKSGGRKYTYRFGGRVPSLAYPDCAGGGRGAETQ
The procedure, abridged:
as §1

In the next experiment the target is T11, ELF3 (Homo sapiens, UniProt P78545 1-371).
T11 sequence: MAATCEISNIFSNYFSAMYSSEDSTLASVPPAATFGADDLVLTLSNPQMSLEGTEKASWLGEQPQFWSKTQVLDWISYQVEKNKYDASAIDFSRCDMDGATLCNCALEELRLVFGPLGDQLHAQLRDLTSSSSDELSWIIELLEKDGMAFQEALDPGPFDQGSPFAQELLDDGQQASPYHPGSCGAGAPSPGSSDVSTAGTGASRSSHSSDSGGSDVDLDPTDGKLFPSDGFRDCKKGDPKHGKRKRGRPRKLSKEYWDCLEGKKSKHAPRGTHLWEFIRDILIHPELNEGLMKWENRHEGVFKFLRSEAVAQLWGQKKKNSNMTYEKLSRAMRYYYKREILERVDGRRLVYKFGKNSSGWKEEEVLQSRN
The procedure, abridged: as §1

The target in a further experiment is ETV1 (Homo sapiens, UniProt P50549 1-477). The procedure, abridged:
as §1

ETV1, sequence (P50549 whole entry): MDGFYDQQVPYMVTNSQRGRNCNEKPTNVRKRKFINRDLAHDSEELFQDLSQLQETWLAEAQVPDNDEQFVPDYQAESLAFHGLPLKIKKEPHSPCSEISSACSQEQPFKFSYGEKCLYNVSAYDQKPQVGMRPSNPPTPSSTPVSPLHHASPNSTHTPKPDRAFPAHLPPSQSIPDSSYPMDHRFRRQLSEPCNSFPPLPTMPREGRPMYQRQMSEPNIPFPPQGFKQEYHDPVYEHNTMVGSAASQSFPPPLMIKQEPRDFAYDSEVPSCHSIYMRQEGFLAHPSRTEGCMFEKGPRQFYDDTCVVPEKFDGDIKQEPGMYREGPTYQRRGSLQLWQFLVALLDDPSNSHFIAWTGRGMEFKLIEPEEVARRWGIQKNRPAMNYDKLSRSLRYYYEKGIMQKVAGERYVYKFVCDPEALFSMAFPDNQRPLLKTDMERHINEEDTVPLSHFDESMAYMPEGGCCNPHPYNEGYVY
SPIB, sequence (Q01892 whole entry): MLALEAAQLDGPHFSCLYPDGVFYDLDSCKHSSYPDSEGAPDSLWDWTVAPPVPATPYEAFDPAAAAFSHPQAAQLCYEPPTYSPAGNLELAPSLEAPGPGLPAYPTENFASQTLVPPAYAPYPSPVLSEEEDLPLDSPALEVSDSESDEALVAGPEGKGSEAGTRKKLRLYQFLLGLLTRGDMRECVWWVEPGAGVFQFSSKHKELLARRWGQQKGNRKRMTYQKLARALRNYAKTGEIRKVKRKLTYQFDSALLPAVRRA
ELF4, sequence (Q99607 whole entry): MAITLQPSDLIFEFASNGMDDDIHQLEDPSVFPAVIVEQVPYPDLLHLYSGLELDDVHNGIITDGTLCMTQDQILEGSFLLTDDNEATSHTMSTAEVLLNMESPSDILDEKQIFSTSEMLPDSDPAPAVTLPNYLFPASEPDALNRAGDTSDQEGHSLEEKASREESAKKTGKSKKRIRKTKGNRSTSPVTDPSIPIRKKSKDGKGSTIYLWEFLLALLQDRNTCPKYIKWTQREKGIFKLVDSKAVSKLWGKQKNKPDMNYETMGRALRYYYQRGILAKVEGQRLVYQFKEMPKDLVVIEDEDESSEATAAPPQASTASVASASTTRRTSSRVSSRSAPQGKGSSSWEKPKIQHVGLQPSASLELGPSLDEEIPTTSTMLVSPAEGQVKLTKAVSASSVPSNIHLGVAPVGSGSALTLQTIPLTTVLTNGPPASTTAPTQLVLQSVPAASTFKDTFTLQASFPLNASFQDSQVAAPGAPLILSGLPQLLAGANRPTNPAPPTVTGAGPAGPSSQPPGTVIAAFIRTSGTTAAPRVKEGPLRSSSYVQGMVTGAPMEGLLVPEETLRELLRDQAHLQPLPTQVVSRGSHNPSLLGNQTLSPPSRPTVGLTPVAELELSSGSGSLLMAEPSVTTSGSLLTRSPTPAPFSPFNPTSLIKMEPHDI

On to GGAAGC, for which the binding signal with FLI1 is 1.5 fold enrichment (6-mer frequency, TF over GST control); with ELK1 it was 1.64 fold enrichment (6-mer frequency, TF over GST control); with GABPA it was 1.45 fold enrichment (6-mer frequency, TF over GST control); with ERG, 1.85 fold enrichment (6-mer frequency, TF over GST control); with ELF1 it was 1.39 fold enrichment (6-mer frequency, TF over GST control); with EHF it was 1.68 fold enrichment (6-mer frequency, TF over GST control). In addition, the binding signal with SPI1 is 1.74 fold enrichment (6-mer frequency, TF over GST control); with SPIB, 1.63 fold enrichment (6-mer frequency, TF over GST control); in the experiment with ELK3 it was 1.77 fold enrichment (6-mer frequency, TF over GST control); in the experiment with FEV it was 1.74 fold enrichment (6-mer frequency, TF over GST control); with ETV5, 1.79 fold enrichment (6-mer frequency, TF over GST control); with SPIC, 1.39 fold enrichment (6-mer frequency, TF over GST control). Further, the binding signal in the experiment with ELF4 was 1.4 fold enrichment (6-mer frequency, TF over GST control); in the experiment with ELK4, 1.43 fold enrichment (6-mer frequency, TF over GST control); with ETV2 it was 1.54 fold enrichment (6-mer frequency, TF over GST control); with ELF3, 1.48 fold enrichment (6-mer frequency, TF over GST control); in the experiment with ETV1, 1.82 fold enrichment (6-mer frequency, TF over GST control).
